Laboratory results reported in ChEMBL document CHEMBL3988442, “University of Dundee, Small-Polar-MMV Screening Library” (2021).
In all, about 48,000 compounds went through this assay and about 13,000 (27%) showed an effect of 50% or more. The list shows a part of the results.

Test system: Wolbachia pipientis
Assay: Anti-Wolbachia Cell-Based Screen
Format: functional
Parameters: scale not given: in the data most compounds retested in dose-response had high values
Settings: 5 µM

| Compound | Percent Effect [%] |
| --- | --- |
| COc1ccc(-c2noc(CN3CC(n4cc(C)cn4)C3)n2)cc1 | 101.6 |
| Cc1nonc1CC(=O)N1C[C@@H]2CC[C@H](C1)N(Cc1ccccc1)C2=O | -22.99 |
| CCc1cnc(N2C[C@@H]3[C@@H](C(=O)N(C)C)CCS(=O)(=O)[C@@H]3C2)nc1 | 108.3 |
| CCN1CCN(C(=O)C2CCOC2)c2ccccc21 (configuration not stated) | 120.4 |
| Cc1ccc(C#N)c(N2CCC(c3nccn3Cc3cscn3)CC2)n1 | -1.954 |
| CC(=O)Nc1ccc(CN2CCCC(c3cc4ncccc4[nH]3)C2)cc1 (configuration not stated) | 130.8 |
| CCOC(=O)C1CCN(C(=O)CN2CCCC2c2ccsc2)CC1 (configuration not stated) | 0.9272 |
| Fc1ccc(OCCCN2CC(n3cccn3)C2)cc1 | 3.105 |
| CCOC(=O)N1CCN(c2nc(C)ncc2CC)CC1 | -1.601 |
| COC(C)(C)c1noc(C2(C#N)CCCCC2)n1 | -1.328 |
| CC(C)(O)CN1CCN(C(=O)c2cccc3[nH]ncc23)CC1 | 5.71 |
| Cc1cc(C)c(C(=O)N2CCn3nc(C(=O)NCCN(C)C)cc3C2)[nH]1 | -6.569 |
| COc1cc(N(C)CCC(O)c2ccccc2)ncn1 (configuration not stated) | 13.13 |
| O=C(CC1CC1)N1CCC2(CC1)C(=O)NCCN2Cc1ccccc1 | -11.42 |
| Cc1cc(NCc2cc3n(n2)CCCN(S(C)(=O)=O)C3)ncn1 | -6.593 |
| CCCN(CC1CC1)C(=O)Cn1ccccc1=O | -7.373 |
| CCN(Cc1noc(CC(C)C)n1)Cc1ccccc1Cl | 16.12 |
| CCc1noc(CN2CCCN(C(N)=O)CC2)n1 | -3.109 |
| Cc1cc(C)n(CC2CCCN2C(=O)c2cccnc2N(C)C)n1 (configuration not stated) | 118 |
| CC(C)[C@H](N)C(=O)N1CCSc2ccccc2C1.Cl | 101.9 |
| Cc1noc(CNc2ccc(CC(=O)N3CCSCC3)cc2)n1 | -10.08 |
| O=S1(=O)CCC(c2nnc(-c3cnc4onc(C5CC5)c4c3)o2)C1 (configuration not stated) | -6.363 |
| CCN1CC(C(=O)N2CC(Oc3ccccc3Cl)C2)CC1=O (configuration not stated) | -26.5 |
| O=C(CCOc1ccccc1F)N1CCCC1Cn1cccn1 (configuration not stated) | 123.4 |

| Compound | Percent Effect [%] |
| --- | --- |
| Cc1nc2c(s1)C(N(C)C(=O)NCCCC(C)(C)CO)CCC2 (configuration not stated) | -8.844 |
| CC(C)(C)N1CC(C(=O)N2CCN(CCc3ccccc3)CC2)CC1=O (configuration not stated) | 4.322 |
| O=S(=O)(c1cccs1)N1CCCCC1c1ccn[nH]1 (configuration not stated) | 120.2 |
| CN1N=C(C(=O)N2CCCCC2)S(=O)(=O)c2ccccc21 | 9.429 |
| CCC(CO)N(Cc1ccccn1)Cc1c[nH]nc1-c1ccc(F)cc1 (configuration not stated) | -3.197 |
| CCNC(=O)C1CCN(c2nccc(C3CCCC3)n2)C1 (configuration not stated) | -5.882 |
| O=C(c1ccnnc1)N1C[C@@H]2CN(c3ncccn3)C[C@@H]2C1 | 15.26 |
| CCN1CCN(Cc2c(-c3ccco3)[nH]c3ncccc23)CC1 | 126 |
| CC(C)Cn1cnnc1C1CCCN1C(=O)c1cc2ccccn2c1 (configuration not stated) | -13.41 |
| CC(NC(=O)c1cc2n(n1)CCCN(C(C)C)C2)c1cn2ccsc2n1 (configuration not stated) | 13.56 |
| C[C@H]1CN(C(=O)c2cccnc2)C[C@@]12CCN(CCN1CCCC1)C2=O | 107.9 |
| CCN1C(=O)C[C@@H]2[C@@H]1CCN2S(=O)(=O)c1ccccc1 | -17.79 |
| CC(C)NC(=O)N1CCCC(c2nnc(CN3CCOCC3)n2C)C1 (configuration not stated) | 7.81 |
| COCC(=O)NCc1cc(=O)n2c(n1)CN(Cc1ccco1)CCC2 | 106.6 |
| CC(C)Cc1cc(NC(=O)c2ccccc2)n(C)n1 | 80.95 |
| COCCCNC(=O)N1CCCC(c2nncn2C)C1 (configuration not stated) | -7.003 |
| CN(C)C1(CNC(=O)C/C=C/c2ccc(F)cc2)CCOCC1 | 1.504 |
| Cc1cc(NCCS(C)(=O)=O)nc2ccccc12 | 2.58 |
| Cc1cc(C[C@@H]2COC[C@@H]2NC(=O)CNC(=O)N(C)C)on1 | -9.814 |
| CN(CCCc1nccn1C)C(=O)C1COc2ccccc2C1 (configuration not stated) | -14.96 |
| COc1cccc([C@H]2CN(CCCS(=O)(=O)N(C)C)C[C@@H]2N)c1 | -12.77 |
| O=C(CSc1ccccc1)N1C[C@H]2CC[C@@H]1CN(Cc1ccncc1)C2 | -7.761 |
| O=C(CCNC(=O)c1ccoc1)Nc1c(F)cccc1F | -2.292 |
| CC(Oc1ccc(OCc2ncc(C(C)C)o2)cc1)C(N)=O (configuration not stated) | 3.924 |

| Compound | Percent Effect [%] |
| --- | --- |
| CC(C)c1ccsc1C(=O)N1CCCN(Cc2cscn2)CC1 | 10.39 |
| COC(=O)C1CN(Cc2ccn(-c3ccc(F)cc3)n2)C[C@@H](C)O1 (some centres not stated) | -6.737 |
| CCn1cc(CN2CCCN(C(=O)c3ccoc3C)CC2)cn1 | 105.3 |
| COc1cc2cc3c(nc2cc1OC)OCCN(CC1CC1)C3 | 154.4 |
| CN(C)[C@@H]1CCN(S(=O)(=O)c2cn(C)cn2)[C@H]1Cc1cccnc1.O=C(O)C(F)(F)F.O=C(O)C(F)(F)F.O=C(O)C(F)(F)F | 0.7375 |
| O=S(=O)(NCCC(O)c1cccs1)c1ccccc1 (configuration not stated) | 2.573 |
| O=C(O)C(F)(F)F.O=C(O)C(F)(F)F.c1cncc(OCC2CN(Cc3nccs3)Cc3nccn3C2)c1 (configuration not stated) | 104 |
| CCCN1CCC(Nc2nc(CC)ns2)CC1 | -19.08 |
| CC1c2ncc(Cn3cncn3)n2CCN1C(=O)[C@H]1CCCO1 (some centres not stated) | 86.12 |
| Cc1ccc(F)cc1-n1c(COC(C)C)n[nH]c1=O | 6.19 |
| O=C1N(Cc2ccc(F)c(F)c2)CCCC12CCN(C1CCSCC1)C2 (configuration not stated) | -6.504 |
| CN(C)CCOCc1nnc2n1CCN(Cc1ccsc1)C2.O=C(O)C(F)(F)F.O=C(O)C(F)(F)F | -13.86 |
| CN(Cc1ccc(F)cc1)CC1(O)CCN(C(=O)c2ccn(C)n2)C1 (configuration not stated) | 136.3 |
| CCCC(C(=O)NC1CCN(S(C)(=O)=O)CC1)n1cccc1 (configuration not stated) | -3.816 |
| COc1cc(CN(C)C(=O)Nc2cc(C)on2)ccc1SC | -6.064 |
| Cn1nc(C(=O)N2CCCC(n3cncn3)C2)ccc1=O (configuration not stated) | -5.25 |
| COCCOc1ccc(NC(=O)C2CCCN(C(N)=O)C2)cn1 (configuration not stated) | -6.192 |
| CCCNC(=O)C(C)n1nc(-c2ccc(C)o2)cc(N)c1=O (configuration not stated) | 87.57 |
| O=C1CC(C(=O)Nc2nnc(-c3ccoc3)[nH]2)c2ccccc2N1 (configuration not stated) | -8.464 |
| CCOc1ccc(NC(=O)c2scnc2CC)cc1CO | -2.962 |
| NCC1CCN(C2CCN(c3ccc(-c4ccco4)cc3)CC2)C1 (configuration not stated) | -12.7 |
| Cc1nc2c(c(NC(C)C)n1)CCN(C(=O)c1ccno1)CC2.O=C(O)C(F)(F)F | -9.631 |
| CNc1cc(C)nc(N2CCC3(CC2)[C@H](O)C[C@@H]3OCCO)n1 | 4.937 |
| CC(C(=O)Nc1ncccn1)N1CCc2[nH]nc(C(F)(F)F)c2C1 (configuration not stated) | -12.45 |

| Compound | Percent Effect [%] |
| --- | --- |
| COc1ncccc1C(=O)N1CCN(C(=O)Cc2ccccn2)CC1 | 10.82 |
| CN(C)c1cnnc(N2CCN(C(=O)Cc3ccccc3)CC2)c1 | 6.121 |
| COCC(=O)N1C[C@H]2CC[C@@]3(N=C(c4ccccc4)NC3=O)[C@H]2C1 | -3.823 |
| COc1ccc(-n2nc(C)c(C(C)=O)c2C)cc1C(N)=O | 0.6017 |
| COc1ncc(C2(O)CCN(Cc3cccc(F)c3F)CC2)c(OC)n1.Cl | 130.5 |
| CC1CN(C(=O)c2nccnc2N)c2ccc(F)cc2O1 (configuration not stated) | -7.593 |
| NC(=O)CSc1ccccc1NC(=O)CC1C=CCC1 (configuration not stated) | 119.4 |
| CC(C(=O)NCC1CCCCC1)S(=O)(=O)Cc1csc(-c2cccs2)n1 (configuration not stated) | -22.28 |
| Cc1ccc(S(N)(=O)=O)cc1C(=O)NCC1Cc2ccccc2O1 (configuration not stated) | 20.46 |
| Cc1cnn(CCC(=O)N2CCCC(c3noc(C)n3)C2)c1 (configuration not stated) | 105 |
| COc1ccc(C)cc1CNCc1ccc(-n2nc(C)cc2C)nc1 | -14.66 |
| CC[C@H]1COCCN1C(=O)c1ccc(OC)c(N2CCOCC2)c1 | 7.42 |
| Cc1nn(C)c(C)c1NC(=O)CN1CCc2c(nc(C3CC3)n2C)C1 | -19.95 |
| Cc1nn(C)c2c(N3CCN(C(=O)NC4CCCCC4)CC3)ncnc12 | 8.343 |
| O=C(NC1CC(=O)N(C2Cc3ccccc3C2)C1)c1cnccn1 (configuration not stated) | -14.57 |
| CC(NC(=O)CCCn1cnc2ccccc2c1=O)c1ncn[nH]1 (configuration not stated) | 135.6 |
| O=C(O)CSc1nnc(-c2cn[nH]c2)n1-c1ccccc1C(F)(F)F | -22.33 |
| COc1c(CNC2CCN(C(C)(C)C)CC2)c(C(C)C)nn1C | 2.143 |
| CC(C)N1CCOCC2(CCN(c3cnccn3)CC2)C1.O=C(O)C(F)(F)F | -21.42 |
| Cc1ncsc1-c1nnc(C2CCN(CC3CCCCC3)CC2)o1 | -4.118 |
| Cn1ncnc1NCc1ccc(F)cc1 | 113.5 |
| CN(Cc1nc(-c2cccs2)no1)Cc1nc2c(s1)CCCC2 | -10.58 |
| Cc1c(C(=O)N2CCN(C)[C@@H]3CS(=O)(=O)C[C@@H]32)[nH]c2ccc(F)cc12 | 22.59 |
| CCc1cc(N2CCC(NC(=O)CCC3CCCO3)CC2)ncn1 (configuration not stated) | -4.201 |

| Compound | Percent Effect [%] |
| --- | --- |
| CC(C)Oc1cccc(C(=O)C2CCCN(S(=O)(=O)C(C)C)C2)c1 (configuration not stated) | 1.86 |
| Cc1nc(C)c(C(=O)N2CCCC2(C)C(=O)NC2CCCC2)o1 (configuration not stated) | 148.2 |
| CN(C)C(=O)N1CC[C@@H](O)[C@@H]1Cc1cnn(C)c1 | 3.844 |
| Cc1noc(C)c1CSCc1csc(CS(C)(=O)=O)n1 | 94.77 |
| CCn1ncnc1CN1CCc2[nH]cnc2C1Cc1ccccc1 (configuration not stated) | -1.907 |
| Cc1cc(C)n(CC2CCCN2C(=O)Cc2cn3ccccc3n2)n1 (configuration not stated) | 13.26 |
| O=C(C[S+]([O-])Cc1ccc(F)cc1)N1CCc2sccc2C1 (configuration not stated) | 1.066 |
| OCCN1CCC(CNCc2ccc(Br)cc2)CC1 | -27.23 |
| CC(C)c1cnc(CN(C)C2CCN(CCn3cc(C#N)cn3)C2)o1 (configuration not stated) | 95.34 |
| CC1(C)COCCN1C(=O)CCc1nc(-c2ccncc2)no1 | 14.72 |
| Cc1nc(C)c(CNCC2CCCn3ccnc32)s1 (configuration not stated) | -11.09 |
| CN1CCCN(c2nccc(-c3cc(C(=O)O)ccn3)n2)CC1 | -0.2127 |
| Cc1cc(C(C)NC(=O)c2c[nH]c(=O)c(Cl)c2)c(C)o1 (configuration not stated) | -8.782 |
| CN1CC(C(=O)NC(C)(C)C)CC1=O (configuration not stated) | 0.8346 |
| CC(C)NC(=O)CC1COC2(CCN(Cc3ccco3)CC2)C1 (configuration not stated) | 109.8 |
| CCCC1CCCN(C(=O)CNC(=O)c2ccoc2C)CC1 (configuration not stated) | 7.571 |
| CNC(=O)c1cn2cc(-c3ccc(F)cc3)n(CC=C(C)C)c(=O)c2n1 | 0.6659 |
| Cc1nn(C)c(C)c1CC(C)NC(=O)NCc1ccn(C(C)C)n1 (configuration not stated) | 14.28 |
| COCCNC(=O)C1(CCCc2cccnc2)CCCN1C (configuration not stated) | 112.4 |
| CNC(=O)[C@@H]1C[C@H](n2cc(-c3ccc(CN4CC=CC4)cc3)nn2)CN1 | 109.2 |
| CCN1CCC(N2C[C@H]3OC(=O)N(CCc4cccc(Cl)c4)[C@H]3C2)CC1 | -15.6 |
